Results filed as inconclusive are left out. Active and inactive are the calls of the source. Unless noted, calls follow the shape of the dose curve; as a rule, active = well fitted curve in the direction sought with a large enough effect in the repeat runs; inconclusive = weak or mixed curves; inactive = no such curve, though single readings can be large; an effect the other way counts as inactive or inconclusive.
Experiments:
[1] = qHTS assay to identify aromatase inhibitors - cell viability counter screen (AID 743084); conditions: MCF-7 aro ERE viability, CellTiter-Fluor, 24 h; series mostly up to 70.3 µM;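 also: cells stimulated with testosterone during compound exposure; nearly all actives have a fitted effect of over 55% in size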
[2] = qHTS assay to identify small molecule that activate the aryl hydrocarbon receptor (AhR) signaling pathway - cell viability counter screen (AID 743086); conditions: HepG2-AhR-luc viability, CellTiter-Fluor, 24 h; series mostly up to 70.3 µM;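 also: HepG2 liver cells carrying the AhR DRE luciferase reporter; nearly all actives have a fitted effect of over 45% in size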
Procedure, shortened: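 HepG2-AhR-luc (HG2L7.5c1) cells, 4000/well, treated 24 h at 37 C with compound; viability measured as CellTiter-Fluor fluorescence after 30 min in the same wells as the luciferase read.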

[3] = biological target: Peroxisome proliferator-activated receptor gamma (Homo sapiens) (UniProt P37231); assay: qHTS assay to identify small molecule agonists of the peroxisome proliferator-activated receptor gamma (PPARg) signaling pathway (AID 743094; active = well fitted activation curve with a large enough effect in the signal ratio in the repeat runs, not every such curve was filed as active; the % refers to the signal ratio); conditions: HEK293H PPARg-UAS-bla, beta-lactamase FRET ratio, 17 h; series mostly up to 57 µM
Chain of Peroxisome proliferator-activated receptor gamma (Homo sapiens) (P37231 whole entry, looked up): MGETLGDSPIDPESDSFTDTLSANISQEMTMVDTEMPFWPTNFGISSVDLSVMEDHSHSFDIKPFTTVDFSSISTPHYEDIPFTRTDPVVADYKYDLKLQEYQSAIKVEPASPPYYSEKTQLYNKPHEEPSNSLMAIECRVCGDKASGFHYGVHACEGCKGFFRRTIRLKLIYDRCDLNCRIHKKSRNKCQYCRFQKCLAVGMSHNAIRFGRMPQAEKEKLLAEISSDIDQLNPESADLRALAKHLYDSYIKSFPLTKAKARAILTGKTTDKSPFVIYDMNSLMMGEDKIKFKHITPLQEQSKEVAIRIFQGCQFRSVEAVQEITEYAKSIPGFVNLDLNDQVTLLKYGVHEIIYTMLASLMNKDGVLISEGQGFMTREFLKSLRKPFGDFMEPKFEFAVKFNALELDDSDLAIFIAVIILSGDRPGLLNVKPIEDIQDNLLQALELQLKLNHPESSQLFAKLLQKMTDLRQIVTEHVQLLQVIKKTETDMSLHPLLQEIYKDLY
Procedure, shortened: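 Fluorescence-based beta-lactamase readout in HEK293H PPARg UAS-bla cells after 17 h compound exposure (37C) and 1 h B/G FRET substrate incubation at room temperature.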

[4] = biological target: Peroxisome proliferator-activated receptor gamma (Homo sapiens) (UniProt P37231); assay: qHTS assay to identify small molecule antagonists of the peroxisome proliferator-activated receptor gamma (PPARg) signaling pathway (AID 743191; calls by dose curve; also: nearly all actives have a fitted effect of over 30% in size); conditions: HEK293H PPARg-UAS-bla, beta-lactamase ratio, antagonist, 17 h; series mostly up to 62.6 µM
Procedure, shortened: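 GeneBLAzer PPARg UAS-bla HEK293H cells, 5 h post-plating, exposed to compounds 17 h at 37C. LiveBLAzer B/G FRET substrate added for 1 h at room temperature; beta-lactamase reporter read by fluorescence intensity.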

[5] = qHTS assay to identify small molecule antagonists of the peroxisome proliferator-activated receptor gamma (PPARg) signaling pathway - cell viability counter screen (AID 743194); conditions: PPARg-bla HEK293H viability, CellTiter-Glo luminescence, 17 h, co-treated with 50 nM rosiglitazone; series mostly up to 62.6 µM; also: nearly all actives have a fitted effect of over 55% in size
Procedure, shortened: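 Cytotoxicity counter screen in PPARg-bla HEK293H cells, same wells as reporter assay. Compounds plus 50 nM rosiglitazone (final) for 17 h at 37 C, then viability read by CellTiter-Glo luminescence.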

[6] = qHTS assay for small molecule activators of the heat shock response signaling pathway - cell viability counter screen (AID 743209); conditions: HSE-bla HeLa viability, CellTiter-Glo luminescence, 5 h; series mostly up to 62.6 µM; also: nearly all actives have a fitted effect of over 50% in size
Procedure, shortened: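 To flag cytotoxic compounds, HSE-bla HeLa cells plated at 1500 cells/well were dosed for 5 h at 37 C, followed by the reporter FRET read and then CellTiter-Glo, with luminescence recorded 30 min after reagent addition.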

[7] = qHTS assay for small molecule activators of the heat shock response signaling pathway (AID 743210; active = well fitted activation curve with a large enough effect in the signal ratio in the repeat runs, with a control signal flat, not every such curve was filed as active; the % refers to the signal ratio;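 also: HeLa cells with beta-lactamase reporter driven by heat shock elements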); conditions: HeLa HSE-bla reporter, beta-lactamase ratio, 5 h; series mostly up to 62.6 µM
Procedure, shortened: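 Beta-lactamase reporter read-out: FRET substrate fluorescence after 2.5 h at RT, following 5 h compound treatment at 37 C of HeLa cells carrying HSE-driven bla reporter; quantitative HTS format.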

[8] = qHTS assay to identify small molecule agonists of the peroxisome proliferator-activated receptor delta (PPARd) signaling pathway - cell viability counter screen (AID 743211); conditions: PPARd-bla HEK293H viability, CellTiter-Glo luminescence, 17 h; series mostly up to 62.6 µM; also: nearly all actives have a fitted effect of over 55% in size
Procedure, shortened: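 In the same wells used for beta-lactamase reporter measurement, cytotoxicity is scored by CellTiter-Glo. HEK293H PPARd-bla cells receive compound for 17 h at 37C following a 5 h settling period.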

[9] = qHTS assay to identify small molecule antagonists of the peroxisome proliferator-activated receptor delta (PPARd) signaling pathway - cell viability counter screen (AID 743213); conditions: PPARd-bla HEK293H viability, CellTiter-Glo luminescence, 17 h; series mostly up to 62 µM; also: nearly all actives have a fitted effect of over 50% in size
Procedure, shortened: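 PPARd-bla HEK293H cells (3000/well) got compound plus 300 nM L165041 agonist for 17 h at 37 C. Viability in the same wells came from CellTiter-Glo luminescence after 30 min at room temperature.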

[10] = biological target: Peroxisome proliferator-activated receptor delta (Homo sapiens) (UniProt Q03181); assay: qHTS assay to identify small molecule antagonists of the peroxisome proliferator-activated receptor delta (PPARd) signaling pathway (AID 743215; active = well fitted inhibition curve with a large enough effect in the signal ratio in the repeat runs, not every such curve was filed as active; the % refers to the signal ratio;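 also: cells stimulated with agonist L165041 at 300 nM final during compound exposure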); conditions: HEK293H PPARd-UAS-bla, beta-lactamase FRET ratio, antagonist, 17 h; series mostly up to 62 µM
Chain of Peroxisome proliferator-activated receptor delta (Homo sapiens) (Q03181 whole entry, looked up): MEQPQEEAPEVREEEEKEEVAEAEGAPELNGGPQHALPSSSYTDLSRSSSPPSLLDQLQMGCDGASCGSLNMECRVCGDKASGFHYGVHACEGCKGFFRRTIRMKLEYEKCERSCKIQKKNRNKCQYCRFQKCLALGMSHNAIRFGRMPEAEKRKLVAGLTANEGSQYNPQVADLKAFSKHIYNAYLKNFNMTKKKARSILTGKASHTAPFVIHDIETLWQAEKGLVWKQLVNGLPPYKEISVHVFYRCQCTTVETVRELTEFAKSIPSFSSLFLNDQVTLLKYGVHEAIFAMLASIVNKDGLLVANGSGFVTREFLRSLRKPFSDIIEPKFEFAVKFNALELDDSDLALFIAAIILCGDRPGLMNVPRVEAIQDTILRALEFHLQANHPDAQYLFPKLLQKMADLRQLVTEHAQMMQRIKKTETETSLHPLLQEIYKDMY
Procedure, shortened: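 Screen format: qHTS, antagonist mode. HEK293H PPARd-bla cells received compound and 300 nM L165041 (final), 17 h, 37 C. Beta-lactamase detected via FRET substrate fluorescence, 2 h, room temperature.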

[11] = biological target: Bile acid receptor (Homo sapiens) (UniProt Q96RI1); assay: qHTS assay to identify small molecule antagonists of the farnesoid-X-receptor (FXR) signaling pathway (AID 743217; active = well fitted inhibition curve with a large enough effect in the signal ratio in the repeat runs, not every such curve was filed as active; the % refers to the signal ratio); conditions: HEK293T FXR-UAS-bla, beta-lactamase ratio, CDCA-stimulated, 16 h; series mostly up to 62.6 µM
Chain of Bile acid receptor (Homo sapiens) (Q96RI1 whole entry, looked up): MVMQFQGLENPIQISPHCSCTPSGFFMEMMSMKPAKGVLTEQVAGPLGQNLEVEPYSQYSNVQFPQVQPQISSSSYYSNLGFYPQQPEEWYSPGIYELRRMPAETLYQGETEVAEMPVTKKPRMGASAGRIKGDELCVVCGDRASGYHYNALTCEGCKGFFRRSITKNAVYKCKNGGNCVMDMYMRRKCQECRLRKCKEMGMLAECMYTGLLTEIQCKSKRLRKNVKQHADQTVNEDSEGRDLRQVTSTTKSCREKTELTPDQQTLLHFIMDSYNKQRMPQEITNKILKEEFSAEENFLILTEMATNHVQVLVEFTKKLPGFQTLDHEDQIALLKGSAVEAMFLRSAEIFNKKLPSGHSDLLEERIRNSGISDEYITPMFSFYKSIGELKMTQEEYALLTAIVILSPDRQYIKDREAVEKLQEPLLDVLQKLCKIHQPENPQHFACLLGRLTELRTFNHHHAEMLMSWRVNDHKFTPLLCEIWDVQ
Procedure, shortened: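 Quantitative HTS, beta-lactamase reporter format: FXR-UAS-bla HEK 293T cells co-treated 16 h at 37 °C with compounds and 50 uM final chenodeoxycholic acid, then read by B/G FRET fluorescence.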

[12] = biological target: Bile acid receptor (Homo sapiens) (UniProt Q96RI1); assay: qHTS assay to identify small molecule agonists of the farnesoid-X-receptor (FXR) signaling pathway (AID 743220; active = well fitted activation curve with a large enough effect in the signal ratio in the repeat runs, not every such curve was filed as active; the % refers to the signal ratio); conditions: HEK293T FXR-UAS-bla, beta-lactamase FRET ratio, 16 h; series mostly up to 62.6 µM
Procedure, shortened: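 FXR-UAS-bla HEK 293T cells carrying a UAS-driven beta-lactamase reporter were plated for 5 h at 37C/5% CO2, then exposed to DMSO-dissolved Tox21 10K compounds for 16 h at 37C. A LiveBLAzer B/G FRET substrate was loaded for 2 h at room temperature before fluorescence reading.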

[13] = qHTS assay to identify small molecule antagonists of the farnesoid-X-receptor (FXR) signaling pathway - cell viability counter screen (AID 743221; active = well fitted cell-killing curve with a large enough effect in the repeat runs, not every such curve was filed as active; also: nearly all actives have a fitted effect of over 50% in size); conditions: FXR-bla HEK293T viability, CellTiter-Glo luminescence, 16 h; series mostly up to 62.6 µM
Procedure, shortened: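 Here viability was scored by luminescence after CellTiter-Glo addition to wells already read for beta-lactamase. Prior treatment: compound plus CDCA (50 uM final), 16 h, 37 C, HEK 293T FXR-bla cells.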

[14] = qHTS assay for small molecule agonists of the antioxidant response element (ARE) signaling pathway - cell viability counter screen (AID 743203; calls by dose curve; also: nearly all actives have a fitted effect of over 55% in size); conditions: ARE-bla HepG2 viability, CellTiter-Glo luminescence, 16 h; series mostly up to 73.3 µM
Procedure, shortened: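 Parallel cytotoxicity read-out for the ARE-bla screen: HepG2 reporter cells, 16 hrs with compounds, then CellTiter-Glo luminescence.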

[15] = qHTS assay to identify small molecule agonists of the farnesoid-X-receptor (FXR) signaling pathway - cell viability counter screen (AID 743218); conditions: FXR-bla HEK293T viability, CellTiter-Glo luminescence, 16 h; series mostly up to 62.6 µM; also: nearly all actives have a fitted effect of over 45% in size
Procedure, shortened: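 Same-well cytotoxicity check on FXR-UAS-bla HEK 293T cells: 5 h attachment, 16 h compound at 37 C, CellTiter-Glo luminescence read at room temperature after 30 min.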

[16] = qHTS assay for small molecule agonists of the antioxidant response element (ARE) signaling pathway (AID 743202; active = well fitted activation curve with a large enough effect in the signal ratio in the repeat runs, not every such curve was filed as active; the % refers to the signal ratio; also: potency is read from the fitted curve at half-maximal effect); conditions: HepG2 ARE-bla reporter, beta-lactamase FRET, 16 h; series mostly up to 73.3 µM
Procedure, shortened: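 HepG2 ARE-bla reporter line, 2,000 cells/well; 5 h preincubation 37 C/5% CO2; compound (DMSO) 16 h 37 C; B/G FRET substrate 2 h RT; fluorescence intensity.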

[17] = biological target: Peroxisome proliferator-activated receptor delta (Homo sapiens) (UniProt Q03181); assay: qHTS assay to identify small molecule agonists of the peroxisome proliferator-activated receptor delta (PPARd) signaling pathway (AID 743212; calls by dose curve); conditions: HEK293H PPARd-UAS-bla, beta-lactamase FRET ratio, 17 h; series mostly up to 62.6 µM
Procedure, shortened: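 Read-out: beta-lactamase FRET fluorescence after 2 h room-temperature incubation with LiveBLAzer B/G substrate. Cells were HEK293H carrying a UAS-bla reporter for PPARd, treated at 37 C with DMSO-dissolved compounds.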

[18] = biological target: Vitamin D3 receptor (Homo sapiens) (UniProt P11473); assay: qHTS assay to identify small molecule agonists of the vitamin D receptor (VDR) signaling pathway (AID 743222; calls by dose curve); conditions: HEK293T VDR-UAS-bla, beta-lactamase FRET ratio, 16 h; series mostly up to 63.5 µM
Chain of Vitamin D3 receptor (Homo sapiens) (P11473 whole entry, looked up): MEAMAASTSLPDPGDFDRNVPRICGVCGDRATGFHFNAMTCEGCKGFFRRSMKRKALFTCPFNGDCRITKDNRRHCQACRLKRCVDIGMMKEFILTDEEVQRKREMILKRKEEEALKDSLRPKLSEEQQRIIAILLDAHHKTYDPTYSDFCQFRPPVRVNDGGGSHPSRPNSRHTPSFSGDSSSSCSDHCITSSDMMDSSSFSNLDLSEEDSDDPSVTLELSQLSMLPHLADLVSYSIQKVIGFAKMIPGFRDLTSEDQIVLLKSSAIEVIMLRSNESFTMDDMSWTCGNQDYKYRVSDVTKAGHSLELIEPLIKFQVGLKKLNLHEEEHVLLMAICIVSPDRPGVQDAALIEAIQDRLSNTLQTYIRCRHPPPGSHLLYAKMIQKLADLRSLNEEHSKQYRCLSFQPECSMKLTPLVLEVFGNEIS
Procedure, shortened: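 Using LiveBLAzer B/G FRET detection, agonism was scored in VDR-bla cells exposed overnight (16 h, 37C) to DMSO-dissolved compounds; substrate incubation was 2 h at room temperature.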

[19] = biological target: Vitamin D3 receptor (Homo sapiens) (UniProt P11473); assay: qHTS assay to identify small molecule antagonists of the vitamin D receptor (VDR) signaling pathway (AID 743223; active = well fitted inhibition curve with a large enough effect in the signal ratio in the repeat runs, not every such curve was filed as active; the % refers to the signal ratio); conditions: VDR-UAS-bla HEK293T, beta-lactamase FRET ratio, 16 h; series mostly up to 61 µM
Procedure, shortened: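 Inhibition of agonist-driven VDR signalling is scored in VDR-bla cells: 3 nM final 1alpha,25-dihydroxyvitamin D3 plus compound, 16 h at 37C, then beta-lactamase detection by FRET substrate fluorescence after 2 h.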

[20] = biological target: Aryl hydrocarbon receptor (Homo sapiens) (UniProt P35869); assay: qHTS assay to identify small molecule that activate the aryl hydrocarbon receptor (AhR) signaling pathway (AID 743085); conditions: HepG2 AhR-luc (HG2L7.5c1), luciferase, 24 h; series mostly up to 70.3 µM;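 also: HG2L7.5c1 human HepG2 liver cells with stably integrated DRE-driven firefly reporter; nearly all actives have a fitted effect of over 15% in size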
Chain of Aryl hydrocarbon receptor (Homo sapiens) (P35869 whole entry, looked up): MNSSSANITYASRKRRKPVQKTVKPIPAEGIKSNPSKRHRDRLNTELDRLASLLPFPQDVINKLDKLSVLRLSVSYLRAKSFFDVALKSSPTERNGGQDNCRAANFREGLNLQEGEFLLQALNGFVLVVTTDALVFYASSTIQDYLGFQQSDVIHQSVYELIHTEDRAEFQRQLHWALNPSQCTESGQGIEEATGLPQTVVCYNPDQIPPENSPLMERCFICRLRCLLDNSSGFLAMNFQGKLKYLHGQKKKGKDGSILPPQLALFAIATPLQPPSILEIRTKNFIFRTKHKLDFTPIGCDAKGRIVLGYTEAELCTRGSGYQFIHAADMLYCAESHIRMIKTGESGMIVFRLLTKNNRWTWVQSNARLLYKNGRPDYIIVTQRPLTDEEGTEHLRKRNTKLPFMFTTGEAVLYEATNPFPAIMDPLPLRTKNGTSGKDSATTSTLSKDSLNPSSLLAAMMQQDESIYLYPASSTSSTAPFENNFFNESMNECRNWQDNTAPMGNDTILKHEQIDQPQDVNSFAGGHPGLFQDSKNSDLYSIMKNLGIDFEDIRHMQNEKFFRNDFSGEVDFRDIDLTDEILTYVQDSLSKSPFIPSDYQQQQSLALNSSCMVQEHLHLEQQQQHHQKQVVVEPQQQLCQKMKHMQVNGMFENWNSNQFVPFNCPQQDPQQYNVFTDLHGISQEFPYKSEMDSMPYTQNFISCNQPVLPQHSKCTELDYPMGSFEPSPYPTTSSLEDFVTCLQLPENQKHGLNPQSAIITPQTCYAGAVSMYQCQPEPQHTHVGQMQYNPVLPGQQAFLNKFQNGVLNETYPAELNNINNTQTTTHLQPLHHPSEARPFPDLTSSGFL
Procedure, shortened: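 Stably transfected human liver carcinoma cells (HG2L7.5c1; 20 DRE-firefly luciferase) were incubated 5 h, dosed, and kept 24 h at 37C. Agonism was scored from increased luciferase luminescence.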
% is scaled to controls: 0 for no effect and ±100 for the full control effect.

CCC(=O)OC(C)(C)C1CC=C(C)CC1 (configuration not stated)
inactive: Potency [1] | Potency [2] | Potency [3] | Potency [4] | Potency [5] | Potency [6] | outcome [7] | Potency [8] | Potency [9] | outcome [10] | outcome [11] | outcome [12] | Potency [13]

C[C@H](CCC(=O)O)[C@H]1CC[C@H]2[C@@H]3[C@H](O)C[C@@H]4C[C@H](O)CC[C@]4(C)[C@H]3CC[C@]12C
inactive: Potency [1] | Potency [2] | Potency [3] | Potency [5] | Potency [14] | outcome [7] | Potency [8] | Potency [15] | Potency [13]

NC[C@H]1O[C@H](O[C@H]2[C@H](O)[C@@H](O[C@H]3O[C@H](CO)[C@@H](O)[C@H](N)[C@H]3O)[C@H](N)C[C@@H]2N)[C@H](O)[C@@H](O)[C@@H]1O
inactive: Potency [1] | Potency [2] | Potency [3] | activity change, negative = cytotoxicity [5] -17.2% [at 5.95 µM] | activation [16] 4.43% [at 8.36 µM] | viability change, negative = cytotoxic [14] 7.86% [at 8.36 µM] | activity change, negative = cytotoxicity [6] 5.37% [at 5.95 µM] | activity change, negative = cytotoxicity [8] -7.03% [at 5.95 µM] | activation [17] -4.29% [at 5.95 µM] | viability change, negative = cytotoxic [9] -5.87% [at 6.26 µM] | ratio activity, negative = inhibition [10] 3.27% [at 6.26 µM] | viability change, negative = cytotoxic [15] 5.82% [at 5.95 µM] | activity change, negative = cytotoxicity [13] -10.3% [at 5.95 µM] | activation [18] -7.13% [at 6.01 µM] | activity change, negative = inhibition [19] 5.88% [at 6.95 µM]

CC1=CC(=O)/C(=C(/C)O)C(=O)O1
inactive: Potency [1] | Potency [2] | Potency [3] | Potency [5] | Potency [16] | Potency [14] | Potency [6] | outcome [7] | Potency [8] | outcome [17] | Potency [9] | outcome [11] | Potency [15] | outcome [12] | Potency [13] | outcome [18]

COc1ccc(C(C)=O)cc1
inactive: Potency [1] | Potency [2] | Potency [3] | Potency [4] | Potency [5] | Potency [6] | outcome [7] | Potency [9] | Potency [13] | Potency [19]

O=C(O)Cn1c(C(=O)Nc2nc(-c3ccccc3Cl)cs2)cc2ccccc21
active: Potency [16] 21.1 µM
inactive: Potency [1] | Potency [2] | Potency [4] | Potency [5] | Potency [14] | Potency [8] | Potency [9] | outcome [11] | Potency [15] | outcome [12] | Potency [13] | Potency [19]

Cc1ccc(C(N)=O)cc1N
inactive: Potency [1] | Potency [2] | Potency [3] | Potency [5] | Potency [16] | Potency [14] | Potency [6] | outcome [7] | Potency [8] | outcome [17] | Potency [9] | outcome [10] | Potency [15] | Potency [13] | outcome [18] | Potency [19]

O=C(O)C(c1ccc(Cl)cc1)c1ccc(Cl)cc1
inactive: Potency [1] | Potency [2] | Potency [5] | Potency [16] | Potency [14] | Potency [6] | outcome [7] | Potency [8] | outcome [17] | Potency [9] | outcome [11] | Potency [15] | outcome [12] | Potency [13] | outcome [18]

O=C1Nc2cc(Cl)ccc2Oc2ccccc21
inactive: Potency [4] | Potency [5] | Potency [14] | outcome [7] | Potency [8] | outcome [17] | outcome [10] | outcome [11] | Potency [15] | outcome [12] | Potency [13] | outcome [18] | Potency [19]

NC(N)=N/N=C/c1c(Cl)cccc1Cl
inactive: Potency [20] | Potency [2] | Potency [3] | Potency [4] | Potency [5] | Potency [14] | outcome [7] | Potency [8] | Potency [9] | Potency [15] | Potency [13] | Potency [19]

Source: PubChem BioAssay (Tox21)
